# In the library only some 19% were active in any assay of this set; here they are far more common.
# Cycloheximide cs = counter-screen for Shiga toxin inhibitors: cycloheximide protein synthesis inhibition; cell reporter, cycloheximide protein synthesis inhibition counterscreen; max response, %; actives 12% (n = 300,000); in the data active = max response mostly above about 13%, no sharp cut-off; inactive = mostly below about 14%; note: read at 38.3 µM for the half of the compounds with a filed dose; 0% is about no effect
# Pf growth 48h = inhibits P. falciparum growth in the first generation, 48 h | Potency, µM (doses to about 28.7 µM), without a hit: top-dose activity change, negative = inhibition, usual class: inhibitors | P. falciparum luciferase growth in erythrocytes, 48 h | actives 5.9% (n = 310,000); note: potency is the fitted concentration of half-maximal effect; % is set by controls: 0 for no effect and ±100 for the full control effect
#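 Luciferase-expressing P. falciparum in infected erythrocytes (2% hematocrit, 0.1% parasitemia final) in RPMI 1640/0.5% Albumax were exposed to compound for 48 hours at 37 C, 5% CO2; growth read as luminescence.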
# Pf growth 96h = P. falciparum growth inhibition at 96 hours; P. falciparum luciferase reporter growth, 96 h; Potency, µM (titrated, usually from 28.7 µM), inactives show top-dose activity change, negative = inhibition, actives largely listed as inhibitors; actives 6.9% (n = 320,000); AID 504834; note: potency is the fitted concentration of half-maximal effect; % is set by controls: 0 for no effect and ±100 for the full control effect
#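 P. falciparum expressing integrated firefly luciferase grown in erythrocytes (2% hematocrit, 0.05% parasitemia final) with compounds for 96 hours at 37 C, 5% CO2. Growth inhibition read as loss of luminescence after adding luciferase detection reagent.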
# AMA1 RON2 block = inhibitors of Plasmodium falciparum AMA1-RON2 interaction; actives 0.2% (n = 360,000); Potency, µM (doses to about 58.2 µM), for inactives: top-dose activity change, negative = inhibition, hits mostly inhibitors; AID 720542; AlphaScreen AMA1-biotinylated RON2 peptide binding;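 note: potency is the fitted concentration of half-maximal effect; 0% = vehicle wells and -100% = peptide control; nearly all actives have a fitted effect of over 45% in size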
#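 AMA1 (3D7) with his tag at 25 nM final met compounds first, then biotinylated RON2 peptide at 25 nM; detection used donor plus acceptor beads, 10 µg/mL apiece, read by AlphaScreen after 30 min at room temperature.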
# Shiga toxin inh = Shiga toxin inhibition; Vero cells, Shiga toxin protein synthesis inhibition reporter; actives 9.2% (n = 290,000); inhibition, % at 38.7 µM; in the data active = inhibition mostly above about 28%, no sharp cut-off; inactive = mostly below about 43%; note: 0% is about no effect
# SARS PLpro yeast = SARS-CoV PLP inhibition in yeast; S. cerevisiae expressing SARS-CoV PLpro, growth rescue; Potency, µM (titrated, usually from 32.9 µM), inactives show top-dose activity, positive = growth rescue, most hits filed as activators; actives 0.19% (n = 330,000); calls by dose curve; note: potency is the fitted concentration of half-maximal effect; 0% is about no effect; nearly all actives have a fitted effect of over 55% in size
# * = called active by the depositor; i = inactive; ? = inconclusive; nt = not tested or not shown; [ ] = dose if it differs, or a comment. Unless noted, calls come from the whole dose curve; as a rule, active = well fitted curve in the direction sought with a large enough effect; inconclusive = small, poorly fitted or top-dose-only effect, or another doubt; inactive = no such curve, though single readings can be large; an effect the other way counts as inactive or inconclusive.
SMILES,Cycloheximide cs,Pf growth 48h,Pf growth 96h,AMA1 RON2 block,Shiga toxin inh,SARS PLpro yeast
Cc1ccc(C(=O)c2coc3c2C(=O)C(=O)c2ccccc2-3)cc1,32*,nt,-93%,-8%,42*,-40%
O=C(c1cc(-c2ccc(Cl)c(Cl)c2)on1)N1CCCC1,21*,89%,-17%,nt,36*,-7%
CCOCC(=O)Nc1nc2ccc(OC)cc2s1,53*,214%,nt,-5%,67*,1%
CN1CCN(c2ccccc2NC(=O)c2ccc(-c3ccc(Cl)cc3Cl)o2)CC1,-2,nt,4.1µM*,-4%,-2,-9%
COc1ccc(C(=O)O)cc1S(=O)(=O)Nc1ccccc1-c1ccccc1,-2,2%,18%,2%,23,1%
Cc1cc(C)c(C)c(S(=O)(=O)N2CCN(CC(=O)c3c(N)n(Cc4ccccc4)c(=O)n(C)c3=O)CC2)c1C,-2,5.9µM*,?,0%,17,3%
Cc1nn(-c2ccccc2)c(N)c1Sc1cccc([N+](=O)[O-])c1,11,?,5%,-12%,2,-8%
O=C(Cc1cccc2ccccc12)NCC(=O)N1CCN(Cc2cccc(C(F)(F)F)c2)CC1,nt,-6%,-16%,2%,nt,-1%
COC(=O)c1ccc2c(=O)n(CCN3CCOCC3)c(=S)[nH]c2c1,-5,-1%,nt,-1%,0,1%
N#CC(=Cc1ccc(O)cc1)C(N)=C(C#N)C#N,nt,0%,3%,1%,nt,nt
CN1CCN(S(=O)(=O)c2cccs2)CC1,-3,6%,-12%,3%,-5,-1%
CCc1nnc(NS(=O)(=O)c2ccc(NC(=O)c3ccccc3)cc2)s1,-1,?,-2%,-1%,-11,-3%
Cc1ccc(-n2ncc3c(SCc4ccccn4)ncnc32)c(C)c1,44*,?,?,-9%,110*,-21%
Cc1sc2ncnc(NCC(C)(C)N3CCOCC3)c2c1C,-1,nt,?,6%,1,2%
Cn1c(SCC(=O)N2CCOCC2)nc2c(c1=O)SCC2,-1,36%,2%,-7%,-36,4%
Cc1cccc(N=Nc2cnc(N)s2)c1,47*,184%,96%,-18%,49*,0%
O=C(NCc1ccccn1)C(=O)Nc1ccccc1,23*,106%,11%,22%,67*,-2%
CCOC(=O)C(Cc1ccccc1)(Cc1ccccc1)C(C)=O,-8,11%[0.00184 µM],4%,23%,-8,-4%
O=C(/C=C/[C@H]1O[C@@H](n2ccc(=O)[nH]c2=O)[C@H](O)[C@@H]1O)NCCN1CCOCC1,nt,nt,nt,7%,nt,nt
Cc1ccc(-c2nc(CN(Cc3cnn(C)c3)C(C)C)c(C)o2)o1,0,-6%,7.4µM*,1%,-9,1%
O=C(CCC(=O)N1CCN(S(=O)(=O)c2ccc3ccccc3c2)CC1)Nc1cc(Cl)cc(Cl)c1,5,-21%[5.75 µM],-1%[5.75 µM],-7%,26,1%
N#C/C(=C\c1ccc(OCc2cccc(C(=O)O)c2)cc1)C(=O)NCc1ccco1,52*,185%,319%,-10%,101*,-2%
O=C(CCCc1cccs1)Nc1ccc2c(c1)OCO2,31*,364%,385%,-15%,89*,0%
O=C(CNC(=O)c1ccccc1Cl)N/N=C/C=C/c1ccccc1,7,18%,?,39%,8,22%
COc1ccc(C2Nc3ccccc3C(=O)N2c2ccc(C)cc2)cc1Cn1nnc2ccccc21 (centres undefined),51*,13µM*,?,12%,53*,3%
SMILES,Cycloheximide cs,Pf growth 48h,Pf growth 96h,AMA1 RON2 block,Shiga toxin inh,SARS PLpro yeast
CC(C)C(=O)Nc1ccc(NC(=O)c2cc3ccccc3o2)cc1,19*,51%,nt,8%,62*,-4%
CCOc1ccc2nc(NC(=O)COC)sc2c1,34*,180%,29%,5%,114,-4%
Cc1ccc(-n2ncc3c(SCC(=O)Nc4cc(C)on4)ncnc32)c(C)c1,-6,4%,?,13%,29,5%
CN(C)S(=O)(=O)Oc1ccc(C(=O)Nc2cccc(Cl)c2)cc1,56*,0%,0%,7%,89*,0%
O=C1C(=C2CCc3ccccc32)Cc2ccccc21,nt,nt,nt,-11%,nt,nt
C[C@H]1C=C(C(=O)N2CCOCC2)O[C@@H](OCc2ccc(CO)cc2)C1,1,?,-3%,-7%,28,-1%
COc1ccc(C2CC(=O)C(C=NCCCN3CCOCC3)=C(O)C2)cc1 (centres undefined),0,11%,3.3µM*,5%,8,0%
O=C(CCc1nnc(CCCc2ccccc2)o1)NCCCC1CCCC1,41*,-6%,5%,1%,120*,-2%
Cc1ccc(OC(C)C(=O)Nc2cccc(S(=O)(=O)N3CCCCCC3)c2)cc1 (centres undefined),nt,nt,nt,-4%,nt,nt
COc1ccc2c(c1)[nH]c1c(N3CCSCC3)ncnc12,-1,4.7µM*,6.6µM*,-1%,-6,-2%
COc1ccc(OC)c(C2CC(c3c(-c4ccccc4)c4cc(Cl)ccc4[nH]c3=O)=NN2S(C)(=O)=O)c1 (centres undefined),4,9.3µM*,2.1µM*,5%,14,4%
Cc1cc(C)c(CSc2ncc(-c3ccc([N+](=O)[O-])cc3)[nH]2)c(C)c1,14,?,?,?,-1,-39%
CN(C)c1ccc(Cc2cc3c(O)ccc(O)c3cc(Cc3ccc(N(C)C)cc3)c2=O)cc1,nt,nt,nt,11µM*,nt,nt
COCC1CCN(C(=O)CCc2nnc(CCCCc3ccccc3)o2)CC1,-2,5%,?,12%,7,0%
COc1ccc(CNc2ccc(-c3ccc(OC)cc3)nn2)cc1,19*,1%,?,-6%,40*,-2%
O=C(Cc1ccccc1)N1CCc2ccccc21,27*,nt,45%,7%,40*,9%
O=C(CCCC(=O)N1CCN(c2ccccc2F)CC1)c1ccccc1,36*,86%,?,0%,59*,-7%
C=CCNC(=S)NNC(=O)c1csc(CC)c1,8,47%,40%,80%,19,7%
C=CCOc1ccc(C[C@H](N)C(=O)NC[C@H]2O[C@@H](n3cc(C)c(=O)[nH]c3=O)C[C@@H]2O)cc1,nt,nt,nt,5%,nt,nt
CC1COC(=O)C(NNc2ccc(Cl)c(Cl)c2)=N1 (centres undefined),10,21%,11%,5%,38,-22%
Cc1ccc(C(=O)/C=C/C(=O)c2ccc(C)cc2)cc1,16,i,-3%,-15%,41,-9%
CN(C(=O)COC(=O)c1cc2ccccc2cc1O)c1c(N)n(Cc2ccccc2)c(=O)[nH]c1=O,nt,2%,20%,3%,nt,1%
COC(C(=O)Nc1ccnn1C1CCN(C(=O)c2cccc(F)c2)CC1)c1ccccc1 (centres undefined),-3,-22%,?,11%,-6,5%
COC(=O)c1sc2nc(N3CCCCC3)c3c(c2c1N)CCCC3,9,nt,?,33%,8,10%

# From PubChem
